Measurements reported in ChEMBL document CHEMBL4303122, “Identification of potential treatments for COVID-19 through artificial intelligence-enabled phenomic analysis of human cells infected with SARS-CoV-2” (2020).
The full ranking holds about 1,600 compounds; the median of “Hit score” is about 0.13, and the highest 2% start at about 0.46. This excerpt belongs to a sample that is enriched for the highest values.

system: SARS-CoV-2; assay: Antiviral activity against SARS-CoV-2 (USA-WA1/2020 strain) measured by imaging in HRCE cells at MOI 0.4 after 96 hrs (reported as hit score from 0-1 for on-disease vs off-disease activity: scores >0.6 considered hits); type: functional, Homo sapiens

Q: For `CC(C)(C)NCC(O)c1ccccc1Cl` (stereo not drawn) [TULOBUTEROL], which Hit score is on record?
A: The Hit score was -0.01366.

Q: With `CCCCc1nc(C)c(CC(=S)N(C)C)c(=O)n1Cc1ccc(-c2ccccc2-c2nnn[nH]2)cc1` as the compound, how does the Hit score read?
A: Its Hit score is 0.1262.

Q: With `Nc1ncnc2c1ncn2[C@@H]1O[C@H](CO)[C@@H](O)[C@@H]1O` [VIDARABINE] as the compound, how does the Hit score read?
A: Its Hit score is -0.02251.

Q: `Cc1ccc(C(=O)Nc2ccc(CN3CCN(C)CC3)c(C(F)(F)F)c2)cc1C#Cc1cnc2cccnn12` [PONATINIB] was tested. Which Hit score did it give?
A: The Hit score was 0.5086.

Q: How did the Hit score turn out when `CC1(C)S[C@@H]2[C@H](NC(=O)COc3ccccc3)C(=O)N2[C@H]1C(=O)O` [PENICILLIN V] was run?
A: Its Hit score is 0.002553.

Q: Which Hit score does the source give for `O=C(CNc1cccc(Cl)c1)NC1CCCN(c2ncnc3[nH]ccc23)C1` (stereo not drawn) here?
A: Its Hit score is 0.1071.

Q: With `Cn1cnc2c(F)c(Nc3ccc(Br)cc3F)c(C(=O)NOCCO)cc21` [BINIMETINIB] as the compound, how does the Hit score read?
A: Its Hit score is 0.0233.

Q: For `CCOC(=O)[C@H]1O[C@@H]1C(=O)N[C@@H](CC(C)C)C(=O)NCCC(C)C` [ALOXISTATIN], which Hit score is on record?
A: The Hit score was 0.7896.

Q: `O=C(O[C@H]1C[C@H]2CC[C@@H](C1)[N+]21CCCC1)C(O)(c1ccccc1)c1ccccc1` [TROSPIUM] was tested. Which Hit score did it give?
A: Its Hit score is 0.08693.

Q: Which Hit score does the source give for `CC(C)NCC(O)COc1cccc2ccccc12` (stereo not drawn) [PROPRANOLOL] here?
A: The Hit score was 0.3664.

Q: `Cc1ccc(Cl)c(OCC(O)CNC(C)(C)C)c1` (stereo not drawn) [BUPRANOLOL] was tested. Which Hit score did it give?
A: Its Hit score is 0.4669.

Q: With `O=C(O)COCCN1CCN([C@H](c2ccccc2)c2ccc(Cl)cc2)CC1` [LEVOCETIRIZINE] as the compound, how does the Hit score read?
A: The Hit score was -0.05445.

Q: Which Hit score does the source give for `CO[C@H]1C[C@@H]2CC[C@@H](C)[C@@](O)(O2)C(=O)C(=O)N2CCCC[C@H]2C(=O)O[C@H]([C@H](C)C[C@@H]2CC[C@@H](OCCO)[C@H](OC)C2)CC(=O)[C@H](C)/C=C(\C)[C@@H](O)[C@@H](OC)C(=O)[C@H](C)C[C@H](C)/C=C/C=C/C=C/1C` [EVEROLIMUS] here?
A: The Hit score was 0.4984.

Q: Which Hit score does the source give for `C=C1c2c(Cl)ccc(O)c2C(=O)C2=C(O)[C@]3(O)C(=O)C(C(N)=O)=C(O)[C@@H](N(C)C)[C@@H]3[C@@H](O)[C@H]12.O=C(O)c1cc(S(=O)(=O)O)ccc1O` [MECLOCYCLINE SULFOSALICYLATE] here?
A: The Hit score was 0.1338.

Q: Which Hit score does the source give for `CC(C)OC(=O)[C@H](C)N[P@](=O)(OC[C@H]1O[C@@H](n2ccc(=O)[nH]c2=O)[C@](C)(F)[C@@H]1O)Oc1ccccc1` [SOFOSBUVIR] here?
A: Its Hit score is 0.2045.

Q: With `CO/N=C(\C(=O)N[C@@H]1C(=O)N2C(C(=O)[O-])=C(C[n+]3cccc4c3CCC4)CS[C@H]12)c1csc(N)n1` [CEFPIROME] as the compound, how does the Hit score read?
A: Its Hit score is 0.1204.

Q: How did the Hit score turn out when `COc1cc(N2CCC(N3CCN(C)CC3)CC2)ccc1Nc1ncc(Cl)c(Nc2ccccc2P(C)(C)=O)n1` [BRIGATINIB] was run?
A: Its Hit score is 0.1463.

Q: How did the Hit score turn out when `O=[N+]([O-])/N=C1\NCCN1Cc1ccc(Cl)nc1` [IMIDACLOPRID] was run?
A: Its Hit score is 0.158.

Q: For `C#Cc1cccc(Nc2ncnc3cc4c(cc23)OCCOCCOCCO4)c1` [ICOTINIB], which Hit score is on record?
A: The Hit score was 0.1043.

Q: For `CCC(C)(Oc1ccc(C2(c3ccc(OC(C)(CC)C(=O)O)cc3)CCCCC2)cc1)C(=O)O` (stereo not drawn) [CLINOFIBRATE], which Hit score is on record?
A: The Hit score was 0.1194.

Q: With `CO[C@H]1C[C@@H]2CC[C@@H](C)[C@@](O)(O2)C(=O)C(=O)N2CCCC[C@H]2C(=O)O[C@H]([C@H](C)C[C@@H]2CC[C@H](n3cnnn3)[C@H](OC)C2)CC(=O)[C@H](C)/C=C(\C)[C@@H](O)[C@@H](OC)C(=O)[C@H](C)C[C@H](C)/C=C/C=C/C=C/1C` [ZOTAROLIMUS] as the compound, how does the Hit score read?
A: The Hit score was 0.6315.

Q: How did the Hit score turn out when `OC[C@H]1O[C@@](CO)(O[C@H]2O[C@H](CO)[C@@H](O)[C@H](O)[C@H]2O)[C@@H](O)[C@@H]1O` [SUCROSE] was run?
A: The Hit score was 0.09545.

Q: With `COC(=O)C[C@](O)(CCC(C)(C)O)C(=O)O[C@@H]1C(OC)=C[C@]23CCCN2CCc2cc4c(cc2[C@H]13)OCO4` [HARRINGTONINE] as the compound, how does the Hit score read?
A: The Hit score was 0.07403.

Q: How did the Hit score turn out when `CC1(C)C(/C=C/C=C/C=C/C=C2\N(CCCCS(=O)(=O)[O-])c3ccc4ccccc4c3C2(C)C)=[N+](CCCCS(=O)(=O)[O-])c2ccc3ccccc3c21.[Na+]` [INDOCYANINE GREEN] was run?
A: Its Hit score is 0.2338.

Q: With `C[C@H](CCC(=O)O)[C@H]1CC[C@H]2[C@@H]3[C@@H](O)C[C@@H]4C[C@H](O)CC[C@]4(C)[C@H]3CC[C@]12C` [URSODIOL] as the compound, how does the Hit score read?
A: The Hit score was 0.2784.

Q: Which Hit score does the source give for `CC[C@]1(O)C[C@@H]2CN(CCc3c([nH]c4ccccc34)[C@@](C(=O)OC)(c3cc4c(cc3OC)N(C)[C@H]3[C@@](O)(C(=O)OC)[C@H](OC(C)=O)[C@]5(CC)C=CCN6CC[C@]43[C@@H]65)C2)C1` [VINBLASTINE] here?
A: Its Hit score is 0.2235.

Q: `CC/C=C\C/C=C\C/C=C\C/C=C\C/C=C\CCCC(=O)O` [ICOSAPENT] was tested. Which Hit score did it give?
A: Its Hit score is 0.1484.

Q: Which Hit score does the source give for `O=C(Nc1ccc(Cl)cc1)Nc1ccc(Cl)c(Cl)c1` [TRICLOCARBAN] here?
A: Its Hit score is 0.4616.

Q: With `N#Cc1cc2c(cc1[N+](=O)[O-])=NC(=O)C(=O)N=2` as the compound, how does the Hit score read?
A: The Hit score was 0.1284.

Q: For `CCC(c1ccccc1)c1c(O)c2ccccc2oc1=O` (stereo not drawn) [PHENPROCOUMON], which Hit score is on record?
A: The Hit score was 0.1829.

Q: Which Hit score does the source give for `Brc1ccc(NC2C3CC4CC(C3)CC2C4)cc1` (stereo not drawn) here?
A: The Hit score was 0.3495.

Q: How did the Hit score turn out when `COC(=O)c1ccc2c(c1)NC(=O)/C2=C(\Nc1ccc(N(C)C(=O)CN2CCN(C)CC2)cc1)c1ccccc1` [NINTEDANIB] was run?
A: The Hit score was 0.1859.

Q: For `CCCCc1cc2ccccc2c(OCCN(C)C)n1` [DIMETHISOQUIN], which Hit score is on record?
A: The Hit score was 0.1395.

Q: Which Hit score does the source give for `CCCCCCCCCCCCCCCC(=O)O[C@@H]1[C@@H](O)[C@@H](O)[C@@H]([C@H](NC(=O)[C@@H]2C[C@@H](CCC)CN2C)[C@H](C)Cl)O[C@@H]1SC` [CLINDAMYCIN PALMITATE] here?
A: The Hit score was 0.1881.

Q: Which Hit score does the source give for `CC(=O)[C@@]1(O)CC[C@H]2[C@@H]3C[C@H](C)C4=CC(=O)CC[C@]4(C)[C@H]3CC[C@@]21C` here?
A: The Hit score was 0.2069.

Q: How did the Hit score turn out when `NC(=O)[C@@H]1CC[C@@H]2CN1C(=O)N2OS(=O)(=O)[O-].[Na+]` [AVIBACTAM SODIUM] was run?
A: The Hit score was 0.2969.

Q: For `C=CC(=O)Nc1cccc(Oc2nc(Nc3ccc(N4CCN(C)CC4)cc3)nc3ccsc23)c1` [OLMUTINIB], which Hit score is on record?
A: Its Hit score is 0.2407.

Q: For `C[C@]12CC[C@H]3[C@@H](CC[C@@]45O[C@@H]4C(O)=C(C#N)C[C@]35C)[C@@H]1CC[C@@H]2O` [TRILOSTANE], which Hit score is on record?
A: The Hit score was 0.3178.

Q: How did the Hit score turn out when `CCC(CC)COC(=O)[C@H](C)N[P@](=O)(OC[C@H]1O[C@@](C#N)(c2ccc3c(N)ncnn23)[C@H](O)[C@@H]1O)Oc1ccccc1` was run?
A: The Hit score was 0.9631.

Q: For `Cc1cccc(C)c1NC(=O)CN1CCN(CCCC(c2ccc(F)cc2)c2ccc(F)cc2)CC1` [LIDOFLAZINE], which Hit score is on record?
A: The Hit score was 0.2006.

Q: How did the Hit score turn out when `C[C@]12C=CC(=O)N[C@@H]1CC[C@@H]1[C@@H]2CC[C@]2(C)[C@@H](C(=O)Nc3cc(C(F)(F)F)ccc3C(F)(F)F)CC[C@@H]12` [DUTASTERIDE] was run?
A: Its Hit score is 0.3162.

Q: Which Hit score does the source give for `CO[C@H]1C[C@@H]2CC[C@@H](C)[C@@](O)(O2)C(=O)C(=O)N2CCCC[C@H]2C(=O)O[C@H]([C@H](C)C[C@@H]2CC[C@@H](OC(=O)C(C)(CO)CO)[C@H](OC)C2)CC(=O)[C@H](C)/C=C(\C)[C@@H](O)[C@@H](OC)C(=O)[C@H](C)C[C@H](C)/C=C/C=C/C=C/1C` [TEMSIROLIMUS] here?
A: The Hit score was 0.4599.

Q: For `CCCCCCOC(=O)CCC(=O)CN` [HEXAMINOLEVULINATE], which Hit score is on record?
A: The Hit score was 0.1128.

Q: Which Hit score does the source give for `CC1(C)S[C@@H]2[C@H](NC(=O)Cc3ccccc3)C(=O)N2[C@H]1C(=O)O` [PENICILLIN G] here?
A: Its Hit score is 0.164.

Q: How did the Hit score turn out when `COc1cc([C@@H]2c3cc4c(cc3[C@@H](O[C@@H]3O[C@@H]5CO[C@@H](C)O[C@H]5[C@H](O)[C@H]3O)[C@H]3COC(=O)[C@H]23)OCO4)cc(OC)c1OP(=O)(O)O` [ETOPOSIDE PHOSPHATE] was run?
A: The Hit score was 0.05858.

Q: With `COc1ccc(-c2cc(=O)c3c(O)c(OC)c(O)cc3o2)cc1OC` [EUPATILIN] as the compound, how does the Hit score read?
A: Its Hit score is 0.2352.

Q: With `CC[C@@H]1/C=C(\C)C[C@H](C)C[C@H](OC)[C@H]2O[C@@](O)(C(=O)C(=O)N3CCCC[C@H]3C(=O)O[C@H](/C(C)=C/[C@@H]3CC[C@H](Cl)[C@H](OC)C3)[C@H](C)[C@@H](O)CC1=O)[C@H](C)C[C@@H]2OC` [PIMECROLIMUS] as the compound, how does the Hit score read?
A: Its Hit score is 0.2951.

Q: With `C[C@@H](O)[C@H]1C(=O)N2C(C(=O)O)=C([C@H]3CCCO3)S[C@H]12` [FAROPENEM] as the compound, how does the Hit score read?
A: Its Hit score is 0.1823.
